Assay results published in PubChem BioAssay (NCATS).
Inconclusive results are not listed. Where a call stands in place of a potency, no number is given. The source made the active and inactive calls. The call rests on the fitted dose curve; in most records, active means well fitted inhibition curve with a large enough effect; inconclusive means small, poorly fitted or top-dose-only effect; inactive means no such curve, though single readings can be large or run the other way.

Tested on: Zika virus NS2B-NS3 protease (unlinked complex)
Assay: Primary screen GU Rhodamine qHTS for Zika virus inhibitors: Unlinked NS2B-NS3 protease assay (AID 1347159); further: nearly all actives have a fitted effect of over 60% in size
Details: Recombinant ZIKV NS2B-NS3 protease, Rhodamine110 substrate fluorescence; series mostly up to 107 µM
Method in brief: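 Buffer 10 mM Tris-HCl pH 8.0, 0.01% Tween 20. Unlinked protease 25 nM; compound preincubation 15 min, RT, protected from light. Substrate Rhod110, 1.5 microM; ~15% conversion in 15 min.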
Potency means the concentration at half of the fitted maximal effect.

Row | SMILES | Potency
1 | COc1ccc(F)cc1-c1cc(NC(=O)[C@@H]2CCCNC2)ncc1Cl | inactive
2 | CCOc1cc(CC(=O)NC(CC(C)C)c2ccccc2N2CCCCC2)ccc1C(=O)O (configuration not stated) | 20 µM (active)
3 | C/C=C/C=C/C=C/C(=O)OC1C=C(C=O)C(O)(C(=O)O)C2(C)CCCC(C)(C)C12 (configuration not stated) | 8.91 µM (active)
4 | CC1=C(C(=O)O)/C(=C\CO[C@@H]2O[C@H](CO)[C@@H](O)[C@H](O)[C@H]2O)C(OC(=O)/C=C\c2ccc(O)cc2)C1 (some centres not stated) | inactive
5 | CC1CCC23COC(=O)C2=CC(O)CC3C1(C)CCC1=CC(O)OC1=O (configuration not stated) | 8.91 µM (active)
6 | O=C(OC[C@@]1(O)CO[C@@H](O[C@H]2[C@H](Oc3ccc(O)cc3)O[C@H](CO)[C@@H](O)[C@@H]2O)[C@@H]1O)c1ccc(O)cc1 | inactive
7 | CC(C)=CCC/C(C)=C/Cc1ccc(O)c(C2OC(=O)c3cc(C(=O)O)cc(O)c32)c1O (configuration not stated) | 2.24 µM (active)
8 | COc1ccc(-n2[nH]c(=O)c3[nH]c4cc(Cl)ccc4c(=O)c3c2=O)c(C)c1 | 56.2 µM (active)
9 | CCCC(=O)NCCc1csc(-c2ccc(Cl)cc2)n1 | inactive
10 | C[C@@H]1CCN(C(=O)N2CCCC2)C[C@@H]1N(C)c1ncnc2[nH]ccc12 | inactive
11 | Cc1ccccc1C#Cc1ccc(CCC(=O)O)cc1 | 14.1 µM (active)
12 | C[C@@H]1O[C@@H](O[C@@H]2CO[C@@H](O[C@H]3CC[C@@]4(C)C(CC[C@]5(C)C4CC=C4[C@@H]6CC(C)(C)CC[C@]6(C(=O)O[C@@H]6O[C@H](CO)[C@@H](O)[C@H](O)[C@H]6O)CC[C@]45C)[C@]3(C)CO)[C@H](O)[C@H]2O[C@@H]2O[C@H](CO)[C@@H](O)[C@H](O)[C@H]2O)[C@H](O)[C@H](O)[C@H]1O (some centres not stated) | inactive
